Measured values as given in PMC5540273 (PLoS ONE, 2017).

Legend:
Conditions in all cases: concentration: 1 μM, replicates: in singlicate; n = 1
CDKL2 = tested on: CDKL2
CDKL3 = tested on: CDKL3
CDKL5 = tested on: CDKL5
CHEK1 = tested on: CHEK1
CHEK2 = tested on: CHEK2
CIT = tested on: CIT
CLK1 = tested on: CLK1
CLK2 = tested on: CLK2
CLK3 = tested on: CLK3
CLK4 = tested on: CLK4
CSF1R-autoinhibited = tested on: CSF1R-autoinhibited
CSF1R = tested on: CSF1R
CSK = tested on: CSK
CSNK1A1L = tested on: CSNK1A1L
CSNK1A1 = tested on: CSNK1A1
CSNK1D = tested on: CSNK1D
CSNK1E = tested on: CSNK1E
CSNK1G1 = tested on: CSNK1G1
CSNK1G2 = tested on: CSNK1G2
CSNK1G3 = tested on: CSNK1G3
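Note: KINOMEscan kinase panel screen.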

SMILES	%Inh (CDKL2)	%Inh (CDKL3)	%Inh (CDKL5)	%Inh (CHEK1)	%Inh (CHEK2)	%Inh (CIT)	%Inh (CLK1)	%Inh (CLK2)	%Inh (CLK3)	%Inh (CLK4)	%Inh (CSF1R-autoinhibited)	%Inh (CSF1R)	%Inh (CSK)	%Inh (CSNK1A1L)	%Inh (CSNK1A1)	%Inh (CSNK1D)	%Inh (CSNK1E)	%Inh (CSNK1G1)	%Inh (CSNK1G2)	%Inh (CSNK1G3)
Cl.Cl.c1ccc(-c2cc3ccncc3cc2OC2CCNCC2)cc1 [GSK1122999]	10%	0%	7%	3%	0%	55%	64%	32%	4%	71%	5%	49%	0%	23%	16%	0%	41%	14%	0%	27%
CSc1nn2c(=O)cc(N3CCOCC3)nc2n1Cc1cccc(Cl)c1Cl [GSK2347225]	27%	0%	8%	15%	0%	35%	40%	0%	100%	12%	0%	4%	0%	32%	0%	13%	87%	6%	0%	33%
OCCOCCn1ccc2ncnc(Nc3ccc(Oc4cccc(Cl)c4)c(Cl)c3)c21	0%	5%	0%	0%	0%	2%	0%	0%	0%	0%	0%	0%	0%	0%	0%	0%	0%	0%	0%	0%
Cl.c1ccc(Cn2ccc3cc(Nc4ncnc5ccccc45)ccc32)cc1 [GW275568]	4%	8%	0%	2%	27%	5%	26%	10%	59%	0%	0%	55%	20%	0%	0%	26%	55%	15%	0%	22%
CC(C)N1CCC(n2cnc(-c3ccc(F)cc3)c2-c2ccnc(N)n2)CC1 [SB-223132]	13%	9%	0%	0%	0%	69%	5%	0%	10%	0%	0%	0%	0%	31%	93.1%	96.4%	98.8%	2%	3%	6%
